# VHR inh abs: inhibitors of human VHR1 phosphatase (DUSP3); P51452; recombinant VHR phosphatase, pNPP absorbance; inhibition, % at 13.3 µM; 290,000 tested, 0.52% active; in the data active means inhibition above about 50%
# Target sequence (P51452 whole entry, looked up): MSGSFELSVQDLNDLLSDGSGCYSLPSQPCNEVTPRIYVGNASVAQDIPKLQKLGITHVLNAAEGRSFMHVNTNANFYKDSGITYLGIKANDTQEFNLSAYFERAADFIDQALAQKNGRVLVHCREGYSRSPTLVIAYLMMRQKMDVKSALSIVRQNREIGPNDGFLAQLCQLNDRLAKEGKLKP
# CCHF vOTU inh: blocks the CCHF virus ovarian tumor domain protease; CCHFV vOTU protease, Pep-AMC fluorescence; inhibition, % at 11.5 µM; 370,000 tested, 0.55% active; AID 651958; further: 0% = vehicle wells with enzyme and 100% = no enzyme wells
# SARS 3CLpro inh: SARS-CoV 3CLpro protease inhibition; recombinant SARS-CoV 3CLpro, quenched FRET peptide cleavage; inhibition, % at 6 µM; 290,000 tested, 0.14% active; AID 1706; in the data active means inhibition above about 12%
# RecA splice inh: inhibitors of M. tuberculosis RecA intein splicing | 290,000 tested, 0.75% active | P9WHJ3 | cell-free RecA intein splicing, fluorescence | AID 2221 | inhibition, % (test concentration not listed); in the data active means inhibition above about 30%;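 further: 0% = vehicle wells and 100% = reference inhibitor control wells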
# GDH-TPI counter: inhibits GDH-TPI coupling enzymes, artifact for Mtb FBA screen; GDH-TPI coupled enzyme counterscreen, NADH absorbance; 360,000 tested, 1.2% active; inhibition, % at 4.8 µM;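 further: 0% = DMSO wells and 100% = wells lacking the enzyme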
# FBA Mtb inh: inhibits M. tuberculosis FBA enzyme; inhibition, % at 1 µM; purified M. tuberculosis FBA, fluorescence read-out; 360,000 tested, 2.3% active; in the data active means inhibition above about 27%;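 further: 0% = vehicle and 100% = reference inhibitor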
# Target sequence (P9WQA3 whole entry, looked up): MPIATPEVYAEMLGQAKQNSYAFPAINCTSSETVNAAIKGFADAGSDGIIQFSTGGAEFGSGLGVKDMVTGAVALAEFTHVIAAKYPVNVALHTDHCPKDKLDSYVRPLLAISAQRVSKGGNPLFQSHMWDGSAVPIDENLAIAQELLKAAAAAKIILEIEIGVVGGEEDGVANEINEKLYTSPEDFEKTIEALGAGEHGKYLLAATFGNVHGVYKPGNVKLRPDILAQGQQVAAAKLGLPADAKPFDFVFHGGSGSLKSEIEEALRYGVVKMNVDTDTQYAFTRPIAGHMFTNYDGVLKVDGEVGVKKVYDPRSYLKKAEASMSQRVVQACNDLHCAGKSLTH
# * marks the source's active call; other numbers are inactive results; · = no result given; + = active, no number. In the library only some 4.7% were active in any assay of this set; here they are far more common. Unless noted, no stated cut-off is given here; in the data, active means inhibition above about 30%; inactive means the rest.
SMILES,VHR inh abs,CCHF vOTU inh,SARS 3CLpro inh,RecA splice inh,GDH-TPI counter,FBA Mtb inh
CCn1nc(C)c(CN2CCC(Oc3ccc(C(=O)N4CCCC4)cc3)CC2)c1C,57*,5,-2,2,2,0
O=C(COc1ccccc1)Nc1cccc(-c2cn3cccnc3n2)c1,6,-247,-4,2,2,+
COc1ccc2cc(/C(C)=N/NC(=O)c3cc(C)oc3C)ccc2c1,·,-58,·,·,9,198*
COc1cc2ccccc2cc1C(=O)N1CCN(C(C)=O)CC1,7,3,-5,0,6,1
O=C(CNCc1ccccc1Cl)Nc1cc(S(=O)(=O)N2CCOCC2)ccc1Cl,·,10,·,·,3,3
CCOC1=C2[C@H]([C@H]3C(=O)N(c4ccccc4)C(=O)[C@H]3C1)[C@@H](C(C)C)N(S(=O)(=O)c1ccc(C)cc1)[C@H]2c1ccccc1,·,1,·,·,·,3
C=C(C)Cn1c2ccc(NC(=O)CCc3cccc(Cl)c3)cc2c(=O)n1C,·,-101,·,·,5,+
Nc1nccnc1C(=O)OCC(=O)N1CCN(S(=O)(=O)c2ccc(Cl)cc2)CC1,·,-117,·,-3,8,148*
O=c1c(Cc2ccc(Cl)cc2)c(O)ccn1Cc1ccncc1,22,5,1,0,-6,1
N#CCN1CCC/C1=C\[N+](=O)[O-],10,10,-2,0,32*,-4
Cc1onc(-c2ccccc2Cl)c1C(=O)NC(=S)NCC(=O)c1ccccc1,57*,-4,-3,·,1,3
COc1ccc(C(=O)O/N=C2\C(=O)N(C)c3ccccc32)cc1,·,-11,·,·,0,3
O=S(=O)(c1ccc(C(F)(F)F)cc1)N1CCCc2nc(-c3ccc(Br)cc3)ccc21,·,-5,·,·,·,·
CCc1nnc(NC(=O)c2ccc(NS(=O)(=O)c3ccccc3)cc2)s1,4,7,5,-4,34*,10
CN(C)c1oc(-c2cccs2)nc1C#N,-2,-231,3,-5,30,+
COc1cc(/C=N/NC(=O)Cn2cnc3c2c(=O)n(C)c(=O)n3C)cc(OC)c1OC,5,-11,3,-1,-1,5
COCCN1C=C(C(=O)OC)C(c2ccc3c(c2)OCO3)C(C(=O)OC)=C1,25,-19,1,-13,12,14
CCNC(=S)NNC(=O)c1cc(-c2cccc(OC)c2)nc2ccccc12,0,-7,6,1,0,-1
Oc1oc(-c2ccccc2)nc1C=NCc1ccccc1,23,3,-3,3,49*,-4
CCCCCC(=O)N1C[C@@H](O)[C@H](n2cc(COC(=O)c3ccccc3)nn2)C[C@@H]1c1ccc(C)cc1,·,13,·,·,2,3
CC1CCCN(S(=O)(=O)c2ccc(S(=O)(=O)N3CCCN(Cc4ccccc4)C3)cc2)C1 (stereo unspecified),52*,4,·,-1,1,-1
CCn1c(CN2CCOCC2)nnc1SCC(=O)Nc1cccc(C)c1,28,-2,-2,-3,-10,2
CC(C)(C)c1[nH]nc2c1C(c1ccncc1)C(C#N)=C(N)O2 (stereo unspecified),-8,1,0,1,3,-1
CCc1cc(=O)oc2cc(OS(C)(=O)=O)ccc12,·,-4,1,-3,5,24
CCOC(=O)c1ccc2nc(C(F)(F)F)[nH]c(=O)c2c1,21,-5,-2,·,5,42*
SMILES,VHR inh abs,CCHF vOTU inh,SARS 3CLpro inh,RecA splice inh,GDH-TPI counter,FBA Mtb inh
Cc1nc(N2CCN(C(=O)c3ccc(Cl)cc3)CC2)c(C#N)c2c1COC(C)(C)C2,-6,-10,-2,2,13,38*
CCOC(=O)N1CCN(C(=O)C[C@@H]2C[C@@]3(C(=O)OCC)CCCC=C3N(CCc3ccc(OC)c(OC)c3)C2=O)CC1,·,-4,·,·,·,·
Cc1cc(C)c2c(CC(=O)NN(C)C)coc2c1,53*,10,1,1,-9,2
Cc1nc(NS(=O)(=O)c2ccccc2)sc1C(=O)N/N=C/c1ccccc1,2,14,-1,1,47*,4
Cc1cc(C)c2c(N)c(C(=O)N3CCc4ccccc4C3)sc2n1,20,-9,5,0,-2,-2
Cn1c2ccccc2c2ncn(Cc3ccco3)c(=O)c21,42,-13,-4,1,6,18
CC(=O)Nc1ccc(SCC(=O)c2c(N)n(Cc3ccccc3)c(=O)n(C)c2=O)cc1,1,7,3,-1,9,5
CCn1c(=N)n(CC(=O)C(C)(C)C)c2ccccc21,-11,-2,4,-5,2,2
CN(C)c1ccc(C2N(c3ccc(F)cc3)C(=O)C3CCCN32)cc1 (stereo unspecified),0,12,0,-2,40*,-1
CCOC(=O)/C(=N\Nc1ccccc1)S(=O)(=O)c1ccccc1,0,4,-3,2,31*,-2
COc1ccc(/C=C2/SC(=O)N(CCC(=O)Nc3ccc(S(=O)(=O)Nc4nccs4)cc3)C2=O)cc1,-6,10,2,-8,34*,-6
CC/C(=N\NC(=O)C1CCCC1)c1ccc(Br)cc1,50*,18,-3,5,-18,-5
CCCCSCc1nc2nc(Cl)c(Cl)nc2[nH]1,·,10,·,·,35*,-3
COc1ccccc1NC(=O)/C(=C/c1cccs1)NC(=O)c1ccco1,9,-2,5,1,19,-3
COC(=O)C1=CN(CC2CCCO2)C=C(C(=O)OC)C1c1cccc(O)c1 (stereo unspecified),12,-238,0,-122,3,196*
C=C(C)Cn1c2ccc(NC(=O)NCc3ccc(F)cc3)cc2c(=O)n1C,·,-202,·,·,7,190*
CN(c1ccc([N+](=O)[O-])cc1)c1cc2c(c3c1ccn3C)C1CCC2C1 (stereo unspecified),·,1,·,·,·,-5
NS(=O)(=O)c1ccc(N2N=C(c3ccccc3)CC2c2ccc(Br)cc2)cc1 (stereo unspecified),·,-72,·,·,9,187*
O=C1C=C(O)c2c(O)cc(O)c(O)c2C1=O,·,12,·,17,9,-4
O=C(Nc1nc2ccc(S(=O)(=O)N3CCCCC3)cc2s1)c1cccnc1,11,7,1,-4,40*,3
COC(=O)N/N=C/c1ccc(-c2ccc(C)c(Cl)c2)o1,13,8,3,2,28,1
